Experimental data from PubChem BioAssay.
Activity calls are given as the source filed them. Unless noted, no rule for the calls is given here.

Assays:
[1] = tested on: Wnt5a (protein binding on small-molecule microarray); experiment: Wnt5a binders on small-molecule microarray, primary screen, biophysical, 635/667 nm fluorescence (AID 1142); conditions: 635 nm fluorescence, higher = more signal;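 also: fluorescence read at 667 nm with signal to noise per printed feature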
[2] = cell viability in Huh7 cells, primary screen, cytotoxicity control for HCV replication inhibitor project, CellTiter-Glo luminescence, basal, 48 h (AID 1143); conditions: Huh7 HCV replicon, higher = more signal, called active from +8 up or from −8 down;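 also: Huh7 hepatoma cells carrying a hepatitis C replication reporter with no stimulus; test concentration not given here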
[3] = P. aeruginosa biofilm formation inhibitors, primary screen, PAO1 strain, BacTiter-Glo luminescence, LB-PBS (AID 1144); conditions: 12 h, higher = more signal
[4] = CREB reporter modulators without forskolin, primary screen, cell-based, PC12, CRE-LacZ reporter, unstimulated (AID 1145); conditions: no forskolin, luminescence, 4.5 h, higher = more signal, called active from +8 up or from −8 down
[5] = CREB reporter modulators under forskolin, primary screen, cell-based, PC12, CRE-LacZ reporter, forskolin-stimulated (AID 1146); conditions: luminescence, 4.5 h, higher = more signal, called active from +8 up or from −8 down;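 also: PC12 cells with 6xCRE LacZ reporter stimulated by forskolin 10 µM; beta-galactosidase reporter signal reflecting CREB driven transcription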
[6] = molecular target: Streptavidin (Streptomyces avidinii) (UniProt P22629); experiment: streptavidin binders on small-molecule microarray, primary screen, artefact control for SMM compound annotation, biophysical, 635/667 nm fluorescence (AID 1147); conditions: streptavidin binding, higher = more signal;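 also: signal reflects streptavidin binding to arrayed compounds as a control protein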
[7] = small-molecule binders of probe aInhba, primary screen, biochemical, small-molecule microarray, 635/667 nm fluorescence (AID 1148); conditions: higher = more signal;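 also: score merges 667nm spot fluorescence with signal-to-noise for antibody binding to printed compounds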
[8] = molecular target: Torsin-1A (Homo sapiens) (UniProt O14656); experiment: torsin A binders from cell lysate, primary screen, small-molecule microarray, wild-type, 635/667 nm (AID 1149); conditions: COS7 hTOR1A-WT lysate, 635 nm fluorescence, higher = more signal
[9] = molecular target: Torsin-1A (Homo sapiens) (UniProt O14656); experiment: small-molecule binders of mutant TOR1A in lysate, primary screen, cell lysate, small-molecule microarray, COS7 lysate, 635/667 nm fluorescence (AID 1150); conditions: COS7 hTOR1A mutant lysate, 635 nm fluorescence, higher = more signal;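 also: score pools 667 nm emission and signal to noise measuring lysate protein binding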
[10] = tested on: Sonic hedgehog protein (Shh); experiment: small-molecule binders of Shh protein, primary screen, biochemical, small-molecule microarray, 635/667 nm fluorescence (AID 1151); conditions: small-molecule microarray binding, 635 nm fluorescence; higher = more signal;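 also: Shh protein binding to compounds spotted on small-molecule microarray slides; score combines spot fluorescence intensity with signal-to-noise across triplicate slides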
[11] = E. coli DRC41 culture turbidity changes, primary screen, E. coli filamentation inducer project, strain DRC41, OD650, 48 h (AID 1152);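 also: E. coli MC1000 strain DRC41 lacking acrAB efflux pump and sulA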; conditions: E. coli DRC41 (acrAB sulA), higher = more signal, called active from +8 up or from −8 down
[12] = small-molecule binders of probe aLefty1, primary screen, biochemical, small-molecule microarray, 635/667 nm fluorescence (AID 1153); conditions: higher = more signal;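 also: score merges spot fluorescence with signal-to-noise ratio from the scanned slide images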
[13] = PSAC antagonists in infected red cells, primary screen, cell-based, P. falciparum Indochina, OD700, 1 h (AID 1154); conditions: P. falciparum Indochina infected RBC osmotic lysis, higher = more signal, called active from +8 up or from −8 down
[14] = PSAC antagonists in infected red cells, primary screen, cell-based, P. falciparum Indochina, OD700, 2 h (AID 1155);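 also: lysis reports solute entry through the parasite surface anion channel PSAC; channel blockers reduce lysis of infected cells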; conditions: P. falciparum Indochina infected erythrocytes, osmotic lysis OD700; higher = more signal, called active from +8 up or from −8 down
[15] = osmotic lysis modulators in infected erythrocytes, primary screen, PSAC antagonist project, cell-based, P. falciparum Indochina, OD700, 3 h (AID 1156); conditions: higher = more signal, called active from +8 up or from −8 down
[16] = PSAC antagonists in infected red cells, primary screen, cell-based, P. falciparum Indochina, OD700, 18 h (AID 1157); conditions: P. falciparum Indochina infected erythrocytes, osmotic lysis OD700, 18 h; higher = more signal, called active from +8 up or from −8 down
[17] = modulators of S6 phosphorylation in cells, primary screen, cell-based, A549, cytoblot, luminescence, serum-stimulated (AID 1158); conditions: A549 phospho-S6 cytoblot, 5 h, higher = more signal;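 also: serum-stimulated A549 lung adenocarcinoma cells; signal is phosphorylated S6 detected by cytoblot immunostaining with HRP secondary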
[18] = molecular target: NADPH oxidase 2 (Homo sapiens) (UniProt P04839); experiment: NOX2-dependent H2O2 signal modulators, primary screen, NOX inhibitor project, cell-based, HEK293-NOX2, PMA-stimulated, Amplex Red fluorescence (AID 1159); conditions: 45 min, higher = more signal, called active from +8 up or from −8 down; also: test concentration not given here
[19] = molecular target: NADPH oxidase 4 (Homo sapiens) (UniProt Q9NPH5); experiment: NOX4-dependent H2O2 signal modulators, primary screen, NOX inhibitor project, cell-based, HEK293-NOX4, tetracycline-induced, Amplex Red fluorescence (AID 1160); conditions: 45 min, higher = more signal, called active from +8 up or from −8 down
[20] = molecular target: NADPH oxidase 5 (Homo sapiens) (UniProt Q96PH1); experiment: NOX5-dependent H2O2 signal modulators, primary screen, NOX inhibitor project, cell-based, HEK293-NOX5, Amplex Red fluorescence (AID 1161); conditions: HEK293-NOX5, ionomycin, 45 min, higher = more signal
Chain of NADPH oxidase 5 (Homo sapiens) (Q96PH1 whole entry, looked up): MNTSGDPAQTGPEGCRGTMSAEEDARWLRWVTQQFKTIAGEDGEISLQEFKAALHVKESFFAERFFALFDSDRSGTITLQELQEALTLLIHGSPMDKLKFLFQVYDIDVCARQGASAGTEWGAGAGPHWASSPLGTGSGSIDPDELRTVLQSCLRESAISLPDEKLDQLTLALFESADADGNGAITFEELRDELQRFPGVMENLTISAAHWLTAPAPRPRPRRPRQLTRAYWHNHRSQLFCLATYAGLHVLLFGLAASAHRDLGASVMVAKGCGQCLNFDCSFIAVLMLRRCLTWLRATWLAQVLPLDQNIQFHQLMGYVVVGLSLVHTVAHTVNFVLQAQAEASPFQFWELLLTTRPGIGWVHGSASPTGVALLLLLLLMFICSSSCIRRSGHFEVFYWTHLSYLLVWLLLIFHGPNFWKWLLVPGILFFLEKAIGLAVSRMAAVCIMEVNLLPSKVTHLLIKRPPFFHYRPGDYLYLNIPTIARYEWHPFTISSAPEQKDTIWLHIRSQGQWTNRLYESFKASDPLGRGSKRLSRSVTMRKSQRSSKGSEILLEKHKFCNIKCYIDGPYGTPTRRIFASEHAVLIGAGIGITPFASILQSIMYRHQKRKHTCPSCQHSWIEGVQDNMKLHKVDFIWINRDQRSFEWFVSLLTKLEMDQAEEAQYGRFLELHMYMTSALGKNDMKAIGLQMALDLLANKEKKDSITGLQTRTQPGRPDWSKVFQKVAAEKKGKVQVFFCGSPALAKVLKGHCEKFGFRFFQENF

Chain of NADPH oxidase 4 (Homo sapiens) (Q9NPH5 whole entry, looked up): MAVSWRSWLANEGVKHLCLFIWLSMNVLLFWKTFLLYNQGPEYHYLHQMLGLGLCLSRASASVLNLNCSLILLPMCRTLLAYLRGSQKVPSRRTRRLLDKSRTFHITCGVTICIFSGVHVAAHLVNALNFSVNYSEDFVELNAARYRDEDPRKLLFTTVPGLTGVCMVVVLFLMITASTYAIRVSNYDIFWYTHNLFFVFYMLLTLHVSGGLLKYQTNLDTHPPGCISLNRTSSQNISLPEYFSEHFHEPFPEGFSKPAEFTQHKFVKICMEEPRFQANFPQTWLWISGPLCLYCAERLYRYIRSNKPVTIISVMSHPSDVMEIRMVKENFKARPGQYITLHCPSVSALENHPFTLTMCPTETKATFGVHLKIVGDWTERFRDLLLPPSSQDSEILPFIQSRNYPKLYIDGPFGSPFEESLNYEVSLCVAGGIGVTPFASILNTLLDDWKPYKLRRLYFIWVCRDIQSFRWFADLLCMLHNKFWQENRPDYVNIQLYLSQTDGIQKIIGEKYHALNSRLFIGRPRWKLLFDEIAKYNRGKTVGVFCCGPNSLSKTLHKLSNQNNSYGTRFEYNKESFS
Chain of Streptavidin (Streptomyces avidinii) (P22629 whole entry, looked up): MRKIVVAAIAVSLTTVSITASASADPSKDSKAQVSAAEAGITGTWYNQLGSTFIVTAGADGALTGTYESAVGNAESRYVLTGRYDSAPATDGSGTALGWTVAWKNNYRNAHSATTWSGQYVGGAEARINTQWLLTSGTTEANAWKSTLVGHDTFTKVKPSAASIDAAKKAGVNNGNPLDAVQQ
Chain of NADPH oxidase 2 (Homo sapiens) (P04839 whole entry, looked up): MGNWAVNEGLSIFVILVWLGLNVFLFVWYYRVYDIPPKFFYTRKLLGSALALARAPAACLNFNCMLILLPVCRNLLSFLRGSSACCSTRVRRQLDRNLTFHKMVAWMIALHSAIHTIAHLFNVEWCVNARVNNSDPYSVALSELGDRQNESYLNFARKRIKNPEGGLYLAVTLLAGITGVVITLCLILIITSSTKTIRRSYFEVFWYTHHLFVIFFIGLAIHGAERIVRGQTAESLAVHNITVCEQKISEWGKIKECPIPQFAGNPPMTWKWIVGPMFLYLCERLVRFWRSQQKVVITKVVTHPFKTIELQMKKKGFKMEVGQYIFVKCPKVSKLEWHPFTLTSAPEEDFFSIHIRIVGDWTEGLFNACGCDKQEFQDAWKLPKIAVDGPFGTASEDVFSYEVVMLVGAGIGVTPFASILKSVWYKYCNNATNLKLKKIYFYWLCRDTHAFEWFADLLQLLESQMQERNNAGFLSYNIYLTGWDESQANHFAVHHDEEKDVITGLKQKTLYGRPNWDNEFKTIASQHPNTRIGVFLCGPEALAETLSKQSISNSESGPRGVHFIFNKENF
Chain of Torsin-1A (Homo sapiens) (O14656 whole entry, looked up): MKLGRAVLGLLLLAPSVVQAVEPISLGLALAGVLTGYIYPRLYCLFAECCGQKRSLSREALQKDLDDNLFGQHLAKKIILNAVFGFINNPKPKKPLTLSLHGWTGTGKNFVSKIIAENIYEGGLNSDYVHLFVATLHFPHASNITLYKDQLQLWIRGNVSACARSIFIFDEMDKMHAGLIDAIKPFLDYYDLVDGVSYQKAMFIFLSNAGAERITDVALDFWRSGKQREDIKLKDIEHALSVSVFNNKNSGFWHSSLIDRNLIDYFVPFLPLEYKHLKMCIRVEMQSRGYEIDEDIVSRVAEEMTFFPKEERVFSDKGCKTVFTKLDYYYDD

SMILES	composite z-score [1]	z-score [2]	z-score [3]	z-score [4]	z-score [5]	composite z-score [6]	composite z-score [7]	composite z-score [8]	composite z-score [9]	composite z-score [10]	z-score [11]	composite z-score [12]	z-score [13]	z-score [14]	z-score [15]	z-score [16]	z-score [17]	z-score [18]	z-score [19]	z-score [20]
C[C@]1(C(=O)O)c2ccccc2C(=O)N(Cc2cc(F)cc(C(F)(F)F)c2)[C@H]1c1ccc(CO)cc1	-0.0056	-2.56 (inactive)	-2.17 (inactive)	-0.502 (inactive)	-0.172 (inactive)	0.0949	-0.152	-0.0875	0.154	0.505	-0.169 (inactive)	-0.261	2.63 (inactive)	-0.0481 (inactive)	-0.992 (inactive)	-0.927 (inactive)	1.27	0.477 (inactive)	-1.43 (inactive)	-2.26
O=C1[C@H]2C=C(I)[C@H](C[C@@H]2c2ccccc2)[C@@]12CO2	-0.303	-0.496 (inactive)	0.686 (inactive)	0.849 (inactive)	1.31 (inactive)	-0.144	-0.0762	-0.114	-0.153	0.147	-1.76 (inactive)	-0.15	0.613 (inactive)	0.0069 (inactive)	0.402 (inactive)	-0.0396 (inactive)	-0.164	-0.66 (inactive)	0.265 (inactive)	-0.666
CC(C)C(O)C1C=CC2C(=O)NC(=O)C2N1Nc1ccccn1 (stereo not given)	0.122	0.813 (inactive)	-0.248 (inactive)	-0.143 (inactive)	0.219 (inactive)	0.0669	-0.0421	0.238	0.407	-0.212	-0.668 (inactive)	0.134	-0.292 (inactive)	0.695 (inactive)	-0.0484 (inactive)	0.826 (inactive)	-0.846	-1.22 (inactive)	-1.41 (inactive)	-1.79
CC1CC/C=C\[C@H]2OC34C=CCN(C(C)(C)C)C(=O)[C@H]3N(CCCO)C(=O)[C@@H]4C2C(=O)O1 (stereo not given in full)	-0.0437	-0.032 (inactive)	1.08 (inactive)	0.203 (inactive)	-0.539 (inactive)	-0.561	-0.128	0.62	2.01	-0.757	0.0581 (inactive)	-0.0954	-0.022 (inactive)	0.571 (inactive)	-0.857 (inactive)	0.235 (inactive)	0.337	0.78 (inactive)	-2.14 (inactive)	1.25
CN(C)CCCNC(=O)[C@@]1(C)c2ccccc2C(=O)N(Cc2ccc(OC(F)(F)F)cc2)[C@H]1c1ccc(CO)cc1	-0.13	-2.14 (inactive)	-1.04 (inactive)	1.06 (inactive)	-0.175 (inactive)	-1.04	0.0778	-0.924	0.332	0.447	-0.796 (inactive)	-0.104	1.53 (inactive)	-0.103 (inactive)	2.79 (inactive)	0.328 (inactive)	0.235	-0.607 (inactive)	-0.303 (inactive)	-1.63
COC(=O)C(CC#Cc1ccc2c(c1)[C@]1(C(=O)N2)[C@H](c2ccccc2OCCO)N2[C@H](c3ccccc3)[C@H](c3ccccc3)OC(=O)[C@H]2[C@@H]1C(=O)N1CCc2cc(OC)c(OC)cc2C1)C(=O)OC	0.237	-3.09 (inactive)	-0.888 (inactive)	-0.0515 (inactive)	0.509 (inactive)	1.11	-0.138	0.757	0.674	1.82	0.447 (inactive)	0.0215	3.28 (inactive)	2.24 (inactive)	2.54 (inactive)	1.25 (inactive)	-0.033	1.74 (inactive)	1.52 (inactive)	1.73
CC(C)N1C(=O)C[C@@](C(=O)NCCN2CCOCC2)(c2ccc([N+](=O)[O-])cc2)[C@H]1c1ccc(CO)cc1	-0.182	-2.94 (inactive)	-1.4 (inactive)	-0.295 (inactive)	0.668 (inactive)	-0.919	-0.154	-2.27	1.04	-1.1	0.344 (inactive)	-0.832	1.63 (inactive)	-0.0494 (inactive)	1.53 (inactive)	0.35 (inactive)	0.265	-0.54 (inactive)	-0.685 (inactive)	-2.46
[N-]=[N+]=Nc1ccccc1C[C@@]1(C(=O)NCC(O)CO)N=C(c2ccc(OCCCO)cc2)O[C@@H]1c1ccccc1 (stereo not given in full)	0.674	-3.5 (inactive)	0.557 (inactive)	-0.16 (inactive)	-0.57 (inactive)	1.45	0.0047	0.744	0.944	-0.538	0.445 (inactive)	0.102	26.6 (active)	14.1 (active)	2.05 (inactive)	1.87 (inactive)	0.122	2.51 (inactive)	0.662 (inactive)	-0.946
